# Source: the supplement of paper PMC12645437, “Orthogonal IMiD-Degron Pairs Induce Selective Protein Degradation in Cells” (ACS Chemical Biology, 2025)
# The full ranking holds about 8,300 sequences; the median of “log2 fold change of degron read counts, EGFP-low vs EGFP+ sorted cells (limma voom), compound-induced degradation” is about -1.1, and the highest 2% start at about 3.2. For the sample, the highest values were picked, then their nearest neighbours and some sequences at random.
# T1: CRBN, Q96SW2
# T1 chain: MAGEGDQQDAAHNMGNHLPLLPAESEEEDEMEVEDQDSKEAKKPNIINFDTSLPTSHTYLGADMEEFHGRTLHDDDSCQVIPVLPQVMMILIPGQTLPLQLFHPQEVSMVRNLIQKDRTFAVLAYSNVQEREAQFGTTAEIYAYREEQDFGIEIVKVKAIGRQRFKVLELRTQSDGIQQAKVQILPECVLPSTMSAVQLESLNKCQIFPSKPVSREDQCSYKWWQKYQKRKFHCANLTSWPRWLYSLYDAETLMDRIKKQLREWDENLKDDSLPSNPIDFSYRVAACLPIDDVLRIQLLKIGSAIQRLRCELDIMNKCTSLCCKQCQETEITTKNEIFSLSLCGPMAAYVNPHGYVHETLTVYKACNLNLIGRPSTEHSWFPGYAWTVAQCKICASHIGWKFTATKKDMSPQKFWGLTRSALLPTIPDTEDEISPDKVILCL
# Target: T1, CRBN, Q96SW2
# Test: log2 fold change of degron read counts, EGFP-low vs EGFP+ sorted cells (limma voom), compound-induced degradation; higher = more compound-induced degradation of the degron-EGFP fusion; degrons are variants of IKZF1/3 zinc finger 2; compound dose not given here
# Settings: Jurkat, 18 h
# [1] = compound: compound 19 (5-tert-butyl-thalidomide)
# [2] = compound: compound 22 (5-morpholino-thalidomide)
# [3] = compound: compound 33 (diphenyl IMiD analogue)
# 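Note: pooled lentiviral library of zinc finger degron-EGFP fusions in mCherry-positive Jurkat cells, FACS-sorted after compound exposure, with degron abundance counted by next-generation sequencing.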
sequence,measurement,setting,value
"FCCNQCGRTFTQKGNLLRHIKL [46F_47C_49N_50Q_52G_53R_54T_55F_67L_, Q9UKT9]",log2 fold change of degron read counts,[1],-2.96
same,log2 fold change of degron read counts,[2],-2.98
same,log2 fold change of degron read counts,[3],-2.8
same,log2 fold change of degron read counts,compound: thalidomide,-2.49
"FKCNQCGRHFTQKGNLLRHIKL [46F_47K_49N_50Q_52G_53R_54H_55F_67L_, Q9UKT9]",log2 fold change of degron read counts,[1],-2.42
same,log2 fold change of degron read counts,[2],-3.25
same,log2 fold change of degron read counts,[3],-2.92
same,log2 fold change of degron read counts,compound: thalidomide,-2.39
"FICEICGAFFTQKGNLLRHIKL [46F_47I_49E_50I_52G_53A_54F_55F_67L_, Q9UKT9]",log2 fold change of degron read counts,[1],-1.14
same,log2 fold change of degron read counts,[2],0.177
same,log2 fold change of degron read counts,[3],1.46
same,log2 fold change of degron read counts,compound: thalidomide,0.874
"FECSVCGHCFTQKGNLLRHIKL [46F_47E_49S_50V_52G_53H_54C_55F_67L_, Q9UKT9]",log2 fold change of degron read counts,[1],-2.85
same,log2 fold change of degron read counts,[2],-3.1
same,log2 fold change of degron read counts,[3],-2.83
same,log2 fold change of degron read counts,compound: thalidomide,-3.04
"FCCNVCGAVFTQKGNLLRHIKL [46F_47C_49N_50V_52G_53A_54V_55F_67L_, Q9UKT9]",log2 fold change of degron read counts,[1],-1.07
same,log2 fold change of degron read counts,[2],-0.182
same,log2 fold change of degron read counts,[3],1.49
same,log2 fold change of degron read counts,compound: thalidomide,-0.139
"FVCNQCGHYFTQKGNLLRHIKL [46F_47V_49N_50Q_52G_53H_54Y_55F_67L_, Q9UKT9]",log2 fold change of degron read counts,[1],-3.08
same,log2 fold change of degron read counts,[2],-3.34
same,log2 fold change of degron read counts,[3],-2.73
same,log2 fold change of degron read counts,compound: thalidomide,-2.44
"FFCNQCGHDFTQKGNLLRHIKL [46F_47F_49N_50Q_52G_53H_54D_55F_67L_, Q9UKT9]",log2 fold change of degron read counts,[1],-3.06
same,log2 fold change of degron read counts,[2],-4.05
same,log2 fold change of degron read counts,[3],-2.94
same,log2 fold change of degron read counts,compound: thalidomide,-2.8
"FQCEVCGACFTQKGNLLRHIKL [46F_47Q_49E_50V_52G_53A_54C_55F_67L_, Q9UKT9]",log2 fold change of degron read counts,[1],0.807
same,log2 fold change of degron read counts,[2],2.69
same,log2 fold change of degron read counts,[3],2.23
same,log2 fold change of degron read counts,compound: thalidomide,3.69
"FICEVCGACFTQKGNLLRHIKL [46F_47I_49E_50V_52G_53A_54C_55F_67L_, Q9UKT9]",log2 fold change of degron read counts,[1],-0.743
same,log2 fold change of degron read counts,[2],2.1
same,log2 fold change of degron read counts,[3],2.52
same,log2 fold change of degron read counts,compound: thalidomide,2.75
"FSCEVCGACFTQKGNLLRHIKL [46F_47S_49E_50V_52G_53A_54C_55F_67L_, Q9UKT9]",log2 fold change of degron read counts,[1],3.26
same,log2 fold change of degron read counts,[2],2.28
same,log2 fold change of degron read counts,[3],2.54
same,log2 fold change of degron read counts,compound: thalidomide,1.34
"FYCEVCGACFTQKGNLLRHIKL [46F_47Y_49E_50V_52G_53A_54C_55F_67L_, Q9UKT9]",log2 fold change of degron read counts,[1],3.74
same,log2 fold change of degron read counts,[2],3.85
same,log2 fold change of degron read counts,[3],3.1
same,log2 fold change of degron read counts,compound: thalidomide,1.37
"FMCEVCGACFTQKGNLLRHIKL [46F_47M_49E_50V_52G_53A_54C_55F_67L_, Q9UKT9]",log2 fold change of degron read counts,[1],-0.094
same,log2 fold change of degron read counts,[2],0.00255
same,log2 fold change of degron read counts,[3],2.45
same,log2 fold change of degron read counts,compound: thalidomide,1.45
"FTCEVCGACFTQKGNLLRHIKL [46F_47T_49E_50V_52G_53A_54C_55F_67L_, Q9UKT9]",log2 fold change of degron read counts,[1],1.37
same,log2 fold change of degron read counts,[2],2.52
same,log2 fold change of degron read counts,[3],2.51
same,log2 fold change of degron read counts,compound: thalidomide,2.66
"FLCEVCGACFTQKGNLLRHIKL [46F_47L_49E_50V_52G_53A_54C_55F_67L_, Q9UKT9]",log2 fold change of degron read counts,[1],0.437
same,log2 fold change of degron read counts,[2],-0.686
same,log2 fold change of degron read counts,[3],1.57
same,log2 fold change of degron read counts,compound: thalidomide,1.59
"FRCEVCGACFTQKGNLLRHIKL [46F_47R_49E_50V_52G_53A_54C_55F_67L_, Q9UKT9]",log2 fold change of degron read counts,[1],-0.334
same,log2 fold change of degron read counts,[2],-0.2
same,log2 fold change of degron read counts,[3],1.72
same,log2 fold change of degron read counts,compound: thalidomide,1.5
"FVCEVCGACFTQKGNLLRHIKL [46F_47V_49E_50V_52G_53A_54C_55F_67L_, Q9UKT9]",log2 fold change of degron read counts,[1],-0.0594
same,log2 fold change of degron read counts,[2],1.78
same,log2 fold change of degron read counts,[3],2.4
same,log2 fold change of degron read counts,compound: thalidomide,2.7
"LGCEICGFPCTQKGNLLRHIKL [46L_47G_49E_50I_52G_53F_54P_55C_67L_, Q9UKT9]",log2 fold change of degron read counts,[1],-1.16
same,log2 fold change of degron read counts,[2],-1.81
same,log2 fold change of degron read counts,[3],-2.14
same,log2 fold change of degron read counts,compound: thalidomide,-1.69
"FECEICGRNFTQKGNLLRHIKL [46F_47E_49E_50I_52G_53R_54N_55F_67L_, Q9UKT9]",log2 fold change of degron read counts,[1],-2.61
same,log2 fold change of degron read counts,[2],-2.28
same,log2 fold change of degron read counts,[3],-0.395
same,log2 fold change of degron read counts,compound: thalidomide,-0.731
